Sampled rows, rich in hits. Any-hit rate of the full collection: about 19%.
HT1080 IDH1KD tx: kills HT-1080 cells with IDH1 knockdown; HT-1080 IDH1 knockdown viability, ATP luminescence, 48 h; Potency, µM (highest dose often 46.1 µM), usual class: cytotoxic; 2% of 360,000 active
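Cytotoxicity counter-line: IDH1KD HT-1080, 48 h, CellTiter-Glo. Curves classed by r2, magnitude and activity.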
IL1B secr inh: inflammasome signaling inhibition, IL-1 beta readout; THP-1 LPS/ATP IL-1B secretion, AlphaLISA, 16 h; hits give low values; 4.7% of 360,000 active; activity change, % at 57.5 µM; in the data active = activity change below about -50%; inconclusive = mostly about -30% to -49%
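Secreted IL-1B measured by AlphaLISA bead assay after 16 h compound exposure of THP-1 cells; compounds (final up to 57.5 uM) added 1 h before LPS (250 ng/mL) and ATP (1.25 mM) stimulation; lower signal means less secretion.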
TDP1 cell noCPT: qHTS for Inhibitors of human tyrosyl-DNA phosphodiesterase 1 (TDP1): qHTS in cells in absence of CPT; DT40 Tdp1-/- hTDP1 cells, no CPT, ATP luminescence, 48 h; 15% of 420,000 active; AID 686978, 2013; Potency, µM (doses to about 46.2 µM), usual class: inhibitors; also: nearly all actives have a fitted effect of over 55% in size
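DT40 Tdp1-/-;hTDP1 cells, no CPT (DMSO vehicle only), 400 cells/well; compounds pin-transferred; ≥48 hr, 37 °C; CellTiter-Glo 30 min RT dark, luminescence read.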
ELG1 repair inh: ELG1-dependent DNA repair inhibition | HEK293T ELG1-luciferase reporter, luminescence, 16 h; DNA damage induced by 5-fluorouridine | Potency, µM (doses to about 46.1 µM), actives largely listed as inhibitors | 2.3% of 330,000 active; also: nearly all actives have a fitted effect of over 55% in size
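HEK293T cells expressing luciferase-tagged ELG1 (2,000/well) received 5-Fluorouridine plus compound or DMSO for 16 hr at 37 °C. Luciferase was read by ONE-Glo luminescence after 30 min at room temperature.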
HT1080-NT tox: kills 2HG-producing HT-1080-NT fibrosarcoma cells | HT-1080-NT fibrosarcoma viability, CellTiter-Glo ATP luminescence, 48 h | Potency, µM (highest dose often 46.1 µM), usual class: cytotoxic | 1.6% of 360,000 active;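 also: NT is the 2HG producing partner of a matched IDH1 knockdown line; nearly all actives have a fitted effect of over 55% in size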
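A 48-hour cytotoxicity screen used HT-1080-NT cells plated 2 hours before compound delivery. ATP-based CellTiter-Glo luminescence measured viability, normalized to DMSO and no-cell controls.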
TDP1 cell CPT: DT40-hTDP1 cell growth loss with CPT. 12% of 420,000 active. AID 686979. Potency, µM (titrated, usually from 46.2 µM), actives largely listed as inhibitors. chicken DT40 Tdp1-/-;hTDP1 cells + 20 nM CPT, ATP luminescence, 48 h; also: nearly all actives have a fitted effect of over 55% in size
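Cell growth measured by CellTiter-Glo luminescence after a minimum 48 h, 37 C compound exposure with 20 nM CPT in Tdp1-knockout DT40 cells stably expressing hTDP1, seeded 400/well; qHTS titration format.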
Hits are given with their value; n = inactive; u = inconclusive; x = not tested or not shown; [ ] = another dose, or the depositor's remark. Unless noted, calls follow the shape of the dose curve; as a rule, active = well fitted curve in the direction sought with a large enough effect; inconclusive = small, poorly fitted or top-dose-only effect, or another doubt; inactive = no such curve, though single readings can be large; an effect the other way counts as inactive or inconclusive.

SMILES	HT1080 IDH1KD tx	IL1B secr inh	TDP1 cell noCPT	ELG1 repair inh	HT1080-NT tox	TDP1 cell CPT
CCOC(=O)c1[nH]c2c(c1C)C(=O)CC(c1ccc(F)cc1)C2 (stereo unspecified)	2.9µM	n	0.65µM	u	2.1µM	0.73µM
CC(=O)OC[C@@]12C(=O)[C@@H](O)[C@@H](C)[C@]3(C[C@@H](c4ccoc4)O[C@@H]3OC(C)=O)[C@H]1CCC[C@]21CO1	x	x	n[9.04 µM]	x	x	n[9.04 µM]
Cc1ccc(NS(=O)(=O)c2cc(C(=O)N3CCOCC3)ccc2C)cc1	n	n	n	n	n	n
O=C(Nc1c(C(=O)Nc2cccc(F)c2)oc2ccccc12)c1cc2ccccc2o1	x	x	14.6µM	x	x	18.4µM
COCc1c(C(=O)NC2CCCC2)cnn1-c1nccc(-c2cccs2)n1	x	x	n	x	x	u
CCOc1ccc(C(=O)NCc2ccc3c(c2)CCN3C(=O)c2ccc(Cl)cc2)cc1	x	x	n	x	x	n
Cc1ccc2cc(CCNC(=O)c3cccc([N+](=O)[O-])c3)c(=O)[nH]c2c1C	n	n	16.4µM	18.4µM	n	23.1µM
COc1cc(OC)c(NC2(c3ccccc3)C(=O)c3ccccc3C2=O)cc1Cl	x	x	n	x	x	n
Cn1c(NCCO)nc2c1c(=O)n(Cc1ccccc1Cl)c(=O)n2C	x	x	n	x	x	n
N#Cc1cc(C(=O)c2cc(Br)ccc2O)cn(C2CC2)c1=O	n	n	n	n	n	n
CN(Cc1ccc2c(c1)OCCO2)C(=O)CSc1ncnc2sccc12	n	n	u	u	n	u
COc1ccc(NS(=O)(=O)c2ccc(N3CCCC3)c(NC(=S)Nc3cccc(C)c3C)c2)cc1	n	u	9.2µM	u	n	11.6µM
CCNC(=O)Nc1cc(S(=O)(=O)Nc2ccc(OC)cc2)ccc1N1CCOCC1	n	n	0.731µM	n	n	2.31µM
COc1ccc(NC(=O)CSc2ccc(NC(C)=O)cc2)cc1S(=O)(=O)N1CCOCC1	n	n	n	n	n	n
Nc1nc(SCc2ccccc2)c2ncn(C3CCCCC3)c2n1	n	-78.5	29.1µM	x	u	u
CC1(C)CC2(C)OC(=N)C1(C#N)C2(C#N)C#N (stereo unspecified)	u	-101.3	14.6µM	n	u	u
CCNC(=S)/N=C(/Nc1ccc(OC)cc1)Nc1nc(C)cc(C)n1	n	n	21µM	n	n	23µM
CCC(C)OC(=O)C1=C(C)NC(=O)CC1c1ccccc1OC (stereo unspecified)	n	n	10.3µM	n	n	8.2µM
Cc1cc(SCC(=O)NC(=O)c2cccn2C)nc2ccccc12	n	n	n	n	n	n
COc1ccccc1N1CCN(C(CNC(=O)c2ccc3c(c2)OCO3)c2cccnc2)CC1 (stereo unspecified)	n	n	u	n	n	u
COc1cccc(Nc2nc(C(N)CO)cs2)n1 (stereo unspecified)	n	x	u	x	n	u
CN(C)CCNc1oc(-c2ccc(COc3ccc(Cl)cc3)o2)nc1C#N	x	x	8.2µM	x	x	16.4µM
O=C(CS(=O)(=O)c1ccccc1)Nc1nnc(-c2cccs2)o1	n	n	n	n	n	n
CCC(=O)N1CCc2cc(S(=O)(=O)CCC(=O)NCc3ccco3)ccc21	u	n	2.9µM	n	n	n
CCOC(=O)C1(CCc2ccccc2)CCN(Cc2ccc(C(=O)OC)cc2)CC1	n	n	16µM	n	n	u
SMILES	HT1080 IDH1KD tx	IL1B secr inh	TDP1 cell noCPT	ELG1 repair inh	HT1080-NT tox	TDP1 cell CPT
CC(C)(C)C(=O)COC(=O)c1ccc(N)c([N+](=O)[O-])c1	n	n	n	n	n	n
CCCCOc1cccc(C(=O)Nc2ccc(S(=O)(=O)Nc3nnc(CC)s3)cc2)c1	n	n	n	n	n	n
CCC1(OC(=O)CN(C)C)C(=O)OCc2c1cc1n(c2=O)Cc2cc3c(N)cccc3nc2-1 (stereo unspecified)	7.3µM	-97	0.18µM	x	7.3µM	0.16µM
Cc1cc(C2(c3ccc(O)c(C)c3)OC(=O)c3ccccc32)ccc1O	n	n	u	n	n	n
COc1ccc2cc3cc(C(=O)NCC4COc5ccccc5O4)oc3nc2c1 (stereo unspecified)	u	n	16µM	u	u	u
Fc1ccc(C2Nc3cccc4cccc(c34)N2)cc1	n	n	u	n	n	u
COC(=O)c1cc2cc(NS(=O)(=O)c3ccc(C)cc3)ccc2s1	n	n	n	n	n	u
CSc1ccc(CNc2ncc(-c3ccccc3)n2C)cc1	x	x	18µM	x	x	u
O=C(COC(=O)c1cc[n+]([O-])cc1)Nc1ccc(F)c([N+](=O)[O-])c1	n	n	n	n	n	n
COc1ccc(C)cc1NS(=O)(=O)c1ccc(NC(=O)CN(c2cc([N+](=O)[O-])ccc2C)S(C)(=O)=O)cc1	u	n	14.6µM	n	u	9.2µM
Cc1ccc(CN2CCN(Cc3ccncc3)CC2CCO)o1 (stereo unspecified)	n	n	u	n	n	n
Cc1cc(/C=C2\SC(=S)N(Cc3ccco3)C2=O)c(C)n1-c1ccccc1	n	n	u	u	n	u
COc1cccc(OCCNC(=O)c2ccccc2Sc2ccccc2C#N)c1	n	n	16µM	u	n	u
COc1ccc(C=NNC(=O)c2ccccc2OCc2ccc(F)cc2)c(OC)c1	n	n	u	u	n	u
Cc1nc(Nc2ccc(Cl)c(Cl)c2)sc1C(/C=C/c1ccc2c(c1)OCO2)=NNc1ccc([N+](=O)[O-])cc1[N+](=O)[O-]	n	n	n	x	n	n
Nc1ccccc1SC(CC(=O)c1ccccc1)c1ccccc1 (stereo unspecified)	u	n	13µM	x	u	u
C=C1CCN([C@@H](C)C(=O)NCc2cc(OC)c(OC)c(OC)c2)S(=O)(=O)c2ccccc21	n	n	u	n	n	u
O=[N+]([O-])c1ccc(C(O)CN=Cc2ccc(O)cc2O)cc1 (stereo unspecified)	8.2µM	n	u	u	12µM	23µM
Cc1cccc(C)c1NC(=O)CN1C(=O)c2ccccc2Sc2ncccc21	x	x	n	x	x	u
Cc1ccc(S(=O)(=O)CCC(=O)Nc2ccc3c(c2)OCO3)cc1	n	n	n	n	n	n
Cc1ccc2c(c1)C(=O)C1(O)CCN(c3ccccc3)C1=N2 (stereo unspecified)	x	x	6.3µM	x	x	8.9µM
OCC1(Cc2ccccc2)CCN(C2CCN(c3ccccc3F)CC2)CC1	n	-85	23µM	u	n	u
COc1ccc(-c2nc3cnc(OC)nc3n(C[C@H]3CCCO3)c2=O)cc1	x	x	n	x	x	n
CCOc1ccccc1-c1cnc(NC)cn1	n	n	n	x	u	u
CCN(CCN(C)C)C(=O)C1CCN(S(=O)(=O)c2c(C)noc2/C=C/c2ccccc2F)CC1	n	n	4.6µM	n	n	2.9µM
Cn1c(=O)c2cc(C(=O)NCCCN3CCN(c4cccc(Cl)c4)CC3)sc2c2ccccc21	x	x	2.91µM	x	x	u
COc1cc2cnc(-c3ccccc3)c(-c3cc(OC)c(OC)c(OC)c3)c2cc1OC	u	-50.8	13µM	9.2µM	n	u
Cc1c(NC(=O)c2cc(=O)c3cc(Cl)ccc3o2)c(=O)n(-c2ccccc2)n1C	x	x	n	x	x	n
Cc1cccc(NC(=O)c2cc([N+](=O)[O-])ccc2Cl)c1O	n	-50	u	n	n	u
COc1ccc(OC)c(NC(=O)c2cc3c(cc2Cl)N2CCCCCC2=NS3(=O)=O)c1	n	n	16µM	n	n	u

Screening results as filed in PubChem.
